High-throughput results: PubChem BioAssay, National Center for Advancing Translational Sciences (NCATS)
Pf growth 48h = inhibits P. falciparum growth in the first generation, 48 h | AID 504832 | 5.9% of 310,000 active | Potency, µM (series often up to 28.7 µM), hits mostly inhibitors | P. falciparum luciferase growth in erythrocytes, 48 h
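Erythrocytes infected with P. falciparum carrying an integrated firefly luciferase reporter (2% hematocrit, 0.1% parasitemia final) were exposed to compounds in RPMI 1640 with 0.5% Albumax at 37 C, 5% CO2. Growth inhibition was scored as reduced luminescence.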
LmPK inh = LmPK (Leishmania mexicana) enzyme inhibition; 0.37% of 290,000 active; Q27686; Potency, µM (titrated, usually from 57.5 µM), hits mostly inhibitors; purified LmPK, Kinase-Glo ATP luminescence, 1 h; AID 1721
Target sequence (Q27686 whole entry, looked up): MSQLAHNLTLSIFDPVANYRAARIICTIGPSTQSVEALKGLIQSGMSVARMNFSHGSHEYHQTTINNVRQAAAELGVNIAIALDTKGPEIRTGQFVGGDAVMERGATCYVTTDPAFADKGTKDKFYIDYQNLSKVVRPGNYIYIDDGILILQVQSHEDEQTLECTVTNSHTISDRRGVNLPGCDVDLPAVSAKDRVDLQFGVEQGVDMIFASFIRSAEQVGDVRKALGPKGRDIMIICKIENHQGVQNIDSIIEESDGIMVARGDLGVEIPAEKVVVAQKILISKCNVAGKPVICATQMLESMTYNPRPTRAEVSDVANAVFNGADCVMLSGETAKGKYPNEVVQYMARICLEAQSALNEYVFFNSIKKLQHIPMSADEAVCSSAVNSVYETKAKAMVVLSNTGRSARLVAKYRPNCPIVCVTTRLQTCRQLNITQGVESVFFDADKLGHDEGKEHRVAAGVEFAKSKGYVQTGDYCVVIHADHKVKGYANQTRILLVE
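Purified LmPK (0.1 nM) with 0.5 mM PEP and 0.1 mM ADP in imidazole buffer pH 7.2 with MgCl2/KCl, 1 h at room temperature. ATP formed was read by luciferase luminescence and normalized to no-enzyme and uninhibited controls.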
Pf growth 96h = inhibits malaria parasite growth, 96 h. Potency, µM (top dose mostly 28.7 µM), actives largely listed as inhibitors. 6.9% of 320,000 active. P. falciparum luciferase reporter growth, 96 h
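Parasite growth measured via integrated firefly luciferase reporter in P. falciparum. Infected erythrocytes at 2% hematocrit, 0.05% parasitemia final were treated 96 hours at 37 C under 5% CO2, and luminescence was read.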
CHX counter = affects cycloheximide protein synthesis inhibition readout, counter-screen | cell reporter, cycloheximide protein synthesis inhibition counterscreen | max response, % | 12% of 300,000 active; in the data active = max response mostly above about 13%, no sharp cut-off; inactive = mostly below about 14%; note: read at 38.3 µM for the half of the compounds with a filed dose
Shiga inhibitor = blocks Shiga toxin action in Vero cells; 9.2% of 290,000 active; AID 2315; Vero cells, Shiga toxin protein synthesis inhibition reporter; inhibition, % at 38.7 µM; in the data active = inhibition mostly above about 28%, no sharp cut-off; inactive = mostly below about 43%
Each line names hits and unclear results; the compound was inactive in the other large screens. This is a sample that favours compounds with a hit; in the whole collection about 22% have one here. Unless noted, calls come from the whole dose curve; as a rule, active = well fitted inhibition curve with a large enough effect; inconclusive = small, poorly fitted or top-dose-only effect, or another doubt; inactive = no such curve, though single readings can be large or run the other way.

Cc1ccc(NC(=O)N2CCCCC2)cc1NC(=O)N1CCCCC1	Pf growth 48h inconclusive
O=C(c1ccc(Cl)c(S(=O)(=O)NCc2cccnc2)c1)N1CCCC1	none (no result: LmPK inh, CHX counter, Shiga inhibitor)
C/C(CC(=O)Nc1ccccn1)=N\NC(=O)c1ccc2ccccc2c1	Pf growth 96h 1.85µM, CHX counter 14.9
CSc1nc(N2CCOCC2)c2c(c1C#N)CC(C)(C)OC2	none (no result: Pf growth 96h)
O=C(N/N=C/c1cc(Cl)ccc1O)C(=O)Nc1ccccc1OC(F)(F)C(F)F	Pf growth 48h inconclusive
Cc1ccc(C(=O)NCC(=O)NCC(=O)OCC(=O)c2ccc(F)cc2)cc1	none
O=C(CNC(=O)c1ccc(Cl)cc1)OCCCOC(=O)CNC(=O)c1ccc(Cl)cc1	none
O=C(N/N=C/c1cc(Br)ccc1O)c1ccccc1Cl	Pf growth 48h inconclusive, Pf growth 96h 9.3µM
[2H]C([2H])(CCOS(N)(=O)=O)c1ccccc1	none
COC(=O)COc1ccc(C(C2C(=O)CC(C)(C)CC2=O)C2C(=O)CC(C)(C)CC2=O)cc1	none
O=C(CSc1nnc(-c2ccc(F)cc2)n1-c1ccccc1)NCCN1C(=O)CSC1=O	none
CN(C)c1nc(=NCc2ccco2)ss1	Pf growth 48h inconclusive, Pf growth 96h 2.6µM
O=C(OC(C(=O)NCC1CCCO1)c1ccc(F)cc1)c1cccs1 (configuration not stated)	Pf growth 96h inconclusive
CC1(C)CC(=O)C2=C(C1)OC(N)=C(C#N)C2c1cn(-c2ccccc2)nc1-c1ccccc1 (configuration not stated)	Pf growth 96h inconclusive, CHX counter 18
CC(=O)N/N=C(\C)CCc1ccccc1	none
Cc1oncc1C(=O)N1CCCC(CO)(Cc2ccc(F)cc2F)C1 (configuration not stated)	CHX counter 17
CCCN[C@@H](C)C(=O)Nc1c(C)csc1C(=O)OC	none (no result: LmPK inh, CHX counter, Shiga inhibitor)
Cc1ccc(C(=O)NCc2ccco2)cc1	CHX counter 18
O=C(CSc1ncccc1C(=O)O)c1cccc(C(F)(F)F)c1	none
COCCn1c(CN2CCN(C(=O)c3ccco3)CC2)nc2c1c(=O)n(C)c(=O)n2C	Pf growth 96h inconclusive
COc1cc(-c2cc(C(=O)Nc3ccc(S(=O)(=O)Nc4ncccn4)cc3)c3ccccc3n2)cc(OC)c1OC	Pf growth 48h inconclusive, Pf growth 96h 7.4µM
O=C(CNS(=O)(=O)c1ccc(Br)cc1)Nc1ccc2c(c1)OCCO2	none
Cc1ccc(C)c(S(=O)(=O)NCc2ccc(C(=O)NCc3ccco3)cc2)c1	Pf growth 48h inconclusive, Pf growth 96h 9.3µM
COc1ccc(OC)c(NC(=O)CSc2ncccn2)c1	none (no result: Pf growth 48h)
COCCN(C(=O)CCCC(=O)Nc1ccccn1)C(C(=O)NC1CCCCC1)c1ccc(C)cc1 (configuration not stated)	none
COC(=O)c1ccc(CSc2nc(N3CCOCC3)c3c(c2C#N)CC(C)(C)OC3)o1	Pf growth 48h 8.3µM
CCOC(=O)C1CCN(CC(=O)N2CCc3ccccc32)CC1	none
O=C(CN1C(=O)NC(c2ccccc2)(c2ccccc2)C1=O)c1c[nH]c2ccccc12	Pf growth 48h 12µM
CCc1ccc(/C=N/NC(=S)NCCc2ccccc2)cc1	none (no result: Pf growth 48h)
Cc1cc(C(=O)NNC(=S)NCc2ccco2)nn1C	none
O=C(NCc1ccccc1)c1ccc2nc(-c3ccco3)c(-c3ccco3)nc2c1	Pf growth 96h 12µM (no result: Pf growth 48h)
CC(C)(C)c1nc2c(s1)CCc1onc(-c3ccc(Cl)cc3)c1-2	Pf growth 96h inconclusive (no result: LmPK inh, CHX counter, Shiga inhibitor)
COc1ccc(/C=N/n2cc(-c3ccc(OC)cc3)nc2N)cc1	Pf growth 48h inconclusive, Pf growth 96h inconclusive
OCC1O[C@@H](O[C@@H]2C(CO)OC(O)C(O)C2O)C(O)C(O)C1O (some centres not stated)	none (no result: LmPK inh, CHX counter, Shiga inhibitor)
CCCCNc1nnc(SCC(=O)c2c[nH]c3ccccc23)s1	Pf growth 48h 10µM, Pf growth 96h 8.3µM
Cc1ccc(Nc2nnc(SCC(=O)NCCN3C(=O)CSC3=O)s2)cc1C	LmPK inh inconclusive, Pf growth 96h inconclusive, CHX counter 15, Shiga inhibitor active
COc1ccc(C2C(C#N)=C(N)OC3=C2C(=O)CC(C)(C)C3)cc1OC (configuration not stated)	Pf growth 96h inconclusive
COCCNC(=O)C(c1ccc(C)cc1)N(C(=O)CCC(=O)Nc1ccccn1)c1ccccc1C (configuration not stated)	Pf growth 96h 8.28µM
CC1CCN(CC(=O)N2c3ccccc3CC2C)CC1 (configuration not stated)	Pf growth 96h 0.586µM
CCCN1CCN(C(=O)C(C)n2nc(C)c3sc4ccccc4c3c2=O)CC1 (configuration not stated)	none
CCOC(=O)N1CCN(C(=O)c2oc3ccc(S(=O)(=O)N4CC(C)CC(C)C4)cc3c2C)CC1 (configuration not stated)	Pf growth 48h inconclusive (no result: Pf growth 96h)
Cc1nc(Cl)c2c(n1)NC1=C(O2)C(=O)CCC1	CHX counter 21
COc1nc2ccccc2nc1OC	none
Cc1ccnc(NC(=O)c2ccc(Cl)c(NC(=O)c3ccccc3C)c2)c1	Pf growth 96h inconclusive, CHX counter 16
CC1Cc2ccccc2N1C(=O)CNc1ccccc1N1CCCCC1 (configuration not stated)	Pf growth 48h inconclusive, Pf growth 96h 13.1µM
COc1cc(NS(=O)(=O)c2ccc3c(c2)CCCN3C(C)=O)cc(OC)c1OC	none (no result: Pf growth 48h, LmPK inh, Pf growth 96h)
CCN(CC)S(=O)(=O)c1ccc(O)c(NC(=O)c2cc(-c3cc(OC)c(OC)c(OC)c3)nc3ccccc23)c1	Pf growth 48h inconclusive, Pf growth 96h 1.2µM
Cc1nn(S(=O)(=O)c2ccccc2)c(C)c1S(=O)(=O)N1CCOCC1	none
Cc1ccc(NC(=S)N2CCCCCC2)c(C)c1	CHX counter 18
CCNC(=O)C/C(C)=N/NC(=O)C(=O)Nc1ccc(CC)cc1	CHX counter 25.8
CCOC(=O)N1CCN(C(=O)c2oc3ccc(S(=O)(=O)N4CCCCCC4)cc3c2C)CC1	Pf growth 48h 12µM, Pf growth 96h inconclusive
CC1(C)Cc2c(C#N)c(N3CCN(C(=O)c4ccccc4Cl)CC3)nc(-c3ccco3)c2CS1	Pf growth 48h inconclusive, Pf growth 96h 1.7µM
CC(=O)c1ccc(NC(=O)c2ccc3nc(-c4ccco4)c(-c4ccco4)nc3c2)cc1	Pf growth 48h 12µM (no result: Pf growth 96h)
N#Cc1cc2cc3c(cc2nc1N1CCCCC1)OCCO3	CHX counter 22
COCC(=O)N1CCC(n2nccc2NC(=O)CCOc2ccccc2)CC1	Pf growth 96h 12µM, CHX counter 24, Shiga inhibitor 36
CN(CC(=O)Nc1ccccc1Cl)C(=O)C1CCN(C(=O)c2ccc(F)cc2)CC1	Pf growth 96h inconclusive (no result: LmPK inh, CHX counter, Shiga inhibitor)
CCN(CC)S(=O)(=O)c1cc(NC(=O)CSc2nccn2C)ccc1C	CHX counter 16, Shiga inhibitor 103
CC1(C)CC(=O)C/C(=N/Nc2nc3ccccc3s2)C1	Pf growth 48h inconclusive, Pf growth 96h inconclusive, CHX counter 40, Shiga inhibitor 43
CN1CCN(C2Cc3ccccc3Sc3ccc(S)cc32)CC1 (configuration not stated)	none (no result: Pf growth 48h, LmPK inh, Pf growth 96h)
O=C(Nc1ccccc1)c1ccc2nc(-c3ccco3)c(-c3ccco3)nc2c1	Pf growth 48h inconclusive (no result: Pf growth 96h)
O=C(NCc1ccco1)c1ccccc1O	Pf growth 96h 10µM
COc1ccc2c(c1)nc(SCC(O)c1ccccc1)n2C (configuration not stated)	none
COc1ccc(CCN(C)C(=O)CSc2nc3ncc(Cl)cc3[nH]2)cc1OC	Pf growth 96h inconclusive
Cc1ncc(CN2CCC(C(=O)Nc3cccc(-c4cscn4)c3)CC2)cn1	Pf growth 96h inconclusive
CCC1=Nc2cc(C(=O)NCc3ccco3)ccc2Sc2ccc(C)cc21	Pf growth 48h 1.3µM
Cc1nc(N)nc(-c2ccccc2O)n1	CHX counter 24 (no result: Pf growth 96h)
CN1Cc2c(N3CCOCC3)nc(SCc3ccccc3)c(C#N)c2CC1(C)C	none
